Assay results published in PubChem BioAssay AID1463 (National Center for Advancing Translational Sciences (NCATS), 2008).
In all, about 280,000 compounds went through this assay and about 2,600 (0.93%) were called active. Where a call stands in place of a potency, no number is given. Roughly 8% stayed inconclusive and do not appear here. This is one part of a sample in which actives are shown more often than they occur. The call rests on the fitted dose curve; in most records, active means well fitted curve in the direction sought with a large enough effect; inconclusive means small, poorly fitted or top-dose-only effect; inactive means flat fitted curve, though single readings scatter.

Assay: Counterscreen qHTS for Inhibitors of Tau Fibril Formation, Fluorescence Polarization; further: nearly all actives have a fitted effect of over 55% in size
Settings: tau K18 P301L Alexa594 fluorescence, heparin fibrillization; series mostly up to 57.7 µM
In short: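 Human tau K18 P301L (15 uM unlabeled, 0.24 uM Alexa 594-labeled) in 100 mM sodium acetate pH 7 with 20 uM heparin, 6 hr at 37 C. ThT 30 uM added, 1 hr ambient; Alexa 594 FP and total fluorescence read at 555/632 nm.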
Potency means the concentration at half of the fitted maximal effect; tags describe the fitted curve by direction and shape or compound fluorescence and quenching.

SMILES | Potency
COc1ccc(CCNC(=O)c2ccc3c(c2)nc(C)n3-c2ccc(Br)cc2)cc1OC | inactive
O=C(CCN1c2ccccc2Sc2ccccc21)Nc1ccccc1 | 11.2 µM [quencher] (active)
COc1ccc(CCNC(=O)c2ccc(CSCc3ccc(C)cc3)o2)cc1OC | inactive
COc1ccc(NC(=O)c2cn(-c3ccccc3)nc2SC)cc1 | 17.8 µM [quencher] (active)
CCOC(=O)C1=C(C)NC(=O)NC1c1ccccc1 (stereo unspecified) | inactive
COc1cc(NC(=O)Cn2nc(-c3ccc(C)c(C)c3)ccc2=O)cc(OC)c1 | inactive
Cc1cc(O)ccc1-c1cnc2ccccc2n1 | inactive
O=c1c(-c2ccccc2)coc2cc(O)ccc12 | inactive
NC(=O)c1ccc(NC(=O)COC(=O)c2c3c(nc4ccccc24)/C(=C\c2ccc4c(c2)OCO4)CCC3)cc1 | 8.91 µM [quencher] (active)
CCc1ccc(S(=O)(=O)Nc2cc3c(C(=O)OCc4ccccc4)c(C)oc3c3ccccc23)cc1 | inactive
CCOCCc1nn2c(=O)cc(COC(=O)CNC(=O)c3ccc(C(C)(C)C)cc3)nc2s1 | inactive
CN(C)c1ccc(/C=N/N(Cc2ccccc2)c2ccccc2)cc1 | inactive
Cc1nc(N2CCC(C)CC2)c2c(C)c(C(=O)Nc3cc(F)ccc3C)sc2n1 | inactive
Cc1ccc2[nH]cc(CCCN3C(=O)c4ccccc4C3=O)c2c1 | 25.1 µM [quencher] (active)
Cc1ccc(C(=O)Nc2ccc(C(=O)O)cc2)cc1S(=O)(=O)Nc1ccccc1 | inactive
O=C(Nc1ccc(-c2csc(Nc3cccc(C(F)(F)F)c3)n2)cc1)c1cccc(C(F)(F)F)c1 | 5.01 µM [quencher] (active)
Cc1nc2ccn(Cc3cccs3)c(=O)c2cc1C(=O)NCc1ccc(Cl)cc1 | inactive
CCCn1c2ccccc2c2cnn(CC(=O)N(C)c3ccccc3CC)c(=O)c21 | inactive
CCOC(=O)c1ccc(NC(=O)CCn2cnnn2)cc1 | inactive
Cc1c(O)cc(O)c2c(=O)c(-c3ccc(O)cc3)coc12 | inactive
COc1ccc(OC)c(NC(=O)C2CCCN(S(=O)(=O)c3ccc4c(c3)CCCC(=O)N4)C2)c1 (stereo unspecified) | inactive

SMILES | Potency
CCN(CCCNC(=O)c1cc2c(=O)n(CC)c3ccccc3c2s1)Cc1ccccc1 | inactive
CCc1cc2c(cc3c(=O)n(CC(=O)N4CCN(c5cc(Cl)ccc5C)CC4)ncn32)s1 | inactive
CCSC1=C(C#N)C(=O)n2c1cc1c2CCCC1 | 31.6 µM [quencher] (active)
CC1=C(C(=O)OCC(C)C)C(c2ccc(OCc3ccccc3)cc2)N2C(=O)CCSC2=N1 (stereo unspecified) | inactive
Cc1cccc(N2CCN(C(=O)CCSCc3ccccc3F)CC2)c1C | inactive
CN1CCN(c2ccc(S(=O)(=O)Nc3ccccc3)cc2[N+](=O)[O-])CC1 | inactive
CCC(=O)Nc1c(C(=O)N2CCN(c3ccc(F)cc3)CC2)oc2ccccc12 | inactive
COc1ccccc1NC(=O)CSC1=Nc2ccccc2C2=NC(CC(=O)NCc3cccs3)C(=O)N12 (stereo unspecified) | inactive
COc1ccc(NC(=O)CSc2nccn2C2CCCC2)cc1OC | inactive
COc1ccc2[nH]cc(/C=C(/C#N)S(=O)(=O)c3ccccc3)c2c1 | 25.1 µM [quencher] (active)
NC(=S)N/N=C/c1ccc([N+](=O)[O-])cc1 | inactive
O=C(N/N=C/c1ccc(OCc2ccccc2)cc1)c1ccc(O)cc1 | inactive
COc1cccc(/C=N/NC(=O)c2[nH]nc3c2CCc2ccccc2-3)c1O | inactive
COc1ccccc1CNC(=O)c1ccc(NC(=O)N2CC(C)Sc3ccccc32)cc1 (stereo unspecified) | inactive
CCCOc1ccc(-c2cccc(NS(=O)(=O)c3ccccc3)c2)nn1 | inactive
Cc1ccc(CSc2nc3ccsc3c(=O)n2CCC(C)C)cc1 | inactive
CC(NC(=O)COC(=O)c1ccc2c(c1)OCO2)c1ccccc1 (stereo unspecified) | inactive
Cc1cccc(NC(=S)NCc2ccc3[nH]c4c(c3c2)CCCC4)c1 | 14.1 µM [quencher] (active)
O=C(Nc1cccc(Cl)c1)Nc1ccccc1NS(=O)(=O)c1cccs1 | 11.2 µM [quencher] (active)
CCCCS(=O)(=O)c1oc(-c2cccs2)nc1S(=O)(=O)c1ccccc1 | inactive
Cc1ccccc1CNC(=O)c1ccc(NC(=O)N2CCCCc3ccccc32)cc1 | inactive

SMILES | Potency
CC(C)=CCc1c(O)c(CC=C(C)C)c2occ(-c3ccc(O)cc3)c(=O)c2c1O | 15.8 µM [quencher] (active)
Oc1ccc(-c2nc3ccc(Cl)cn3c2Nc2ccc3c(c2)OCO3)cc1 | inactive
O=C(CCS(=O)(=O)c1ccccc1)N(Cc1cccnc1)c1nc2c(F)cccc2s1 | inactive
COc1ccc(-n2nc(C(=O)NCCc3ccc(Cl)cc3)c3c4ccccc4n(C)c3c2=O)cc1Cl | inactive
COc1cccc(NC(=S)N(CCc2c(C)[nH]c3ccccc23)Cc2ccco2)c1 | 12.6 µM [quencher] (active)
CCn1c2ccccc2c2cc(NC(=O)Nc3ccc([N+](=O)[O-])cc3C)ccc21 | 8.91 µM [quencher] (active)
CCOc1ccccc1N(C)C(=O)c1cc2c(s1)-c1ccccc1OC2 | inactive
O=C(NCc1ccccc1)c1cccc(NC(=O)N2CCSc3ncccc32)c1 | inactive
CCC1=Nc2cc(C(=O)NCCCOC(C)C)ccc2Sc2ccc(C)cc21 | inactive
CCOC(=O)N1CCN(CCC(=O)Nc2cc(OC)ccc2OC)CC1 | inactive
C=CCCC(=O)Nc1nc(C)c(-c2csc(Nc3ccc(Cl)cc3)n2)s1 | 12.6 µM [quencher] (active)
O=C(NC1CC1)c1ccc2c(c1)NC(=O)c1ccccc1S2 | inactive
Cc1cc(Nc2ccccc2)n(CCC#N)n1 | inactive
COc1ccc(NC(=O)Nc2ccc3nsnc3c2)cc1 | 15.8 µM [quencher] (active)
CCN(CC)CC(=O)c1c[nH]c2ccc(OC)cc12 | inactive
COc1cc(OC)c(OC)cc1/C=C/c1nc2ccccc2c(=O)n1-c1ccc(Br)c(C)c1 | inactive
CCOC(=O)c1ccc2c(c1)N(Cc1cccc(OC)c1)C(=O)c1ccccc1S2(=O)=O | inactive
CC(=O)Nc1ccc(NC(=O)C2CCCN(S(=O)(=O)c3ccc4c(c3)CCCC(=O)N4)C2)cc1 (stereo unspecified) | inactive
Cc1ccc(Oc2c(C(F)(F)F)oc3c(CN4CCCCC4)c(O)ccc3c2=O)cc1 | inactive
